Results on 1 sequence are retold here after PMC7862700, “An all-to-all approach to the identification of sequence-specific readers for epigenetic DNA modifications on cytosine”.

Assay in all cases: DAPPL (digital affinity profiling via proximity ligation, sequencing); 10 mM Tris-HCl pH 7.5, 50 mM NaCl, 1 mM DTT, 4% glycerol, room temperature, 30 min; GST-TFs on glutathione beads, 16-mer random dsDNA library, 0.1% formaldehyde crosslink after washing; high values mean tight binding
One test addresses T1, ELK1 (Homo sapiens, UniProt P19419 1-428).
T1 sequence: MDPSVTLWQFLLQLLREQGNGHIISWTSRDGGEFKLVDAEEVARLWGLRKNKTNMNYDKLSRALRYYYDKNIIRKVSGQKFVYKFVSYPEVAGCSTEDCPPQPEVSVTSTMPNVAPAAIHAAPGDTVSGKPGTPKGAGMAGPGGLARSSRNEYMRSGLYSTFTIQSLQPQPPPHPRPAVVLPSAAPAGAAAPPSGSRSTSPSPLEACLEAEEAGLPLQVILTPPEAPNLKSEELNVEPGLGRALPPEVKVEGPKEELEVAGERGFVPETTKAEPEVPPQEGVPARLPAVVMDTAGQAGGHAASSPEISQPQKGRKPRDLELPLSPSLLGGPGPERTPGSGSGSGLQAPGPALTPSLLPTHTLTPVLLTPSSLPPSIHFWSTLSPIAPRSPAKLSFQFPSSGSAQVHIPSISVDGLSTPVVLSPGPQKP
To be noted: protein: recombinant; tags: N-terminal GST; dsDNA, one strand shown. In outline: (§1)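 Human transcription factors carrying a GST fusion were produced in yeast, bound to glutathione beads, tagged with DNA barcodes and pooled together with a tag-only sample. Each pool was held with 200 nmole of a random double-stranded 16-mer DNA library in Tris/NaCl/DTT/glycerol buffer for 30 min at room temperature, then washed, crosslinked in 0.1% formaldehyde, proximity-ligated with BsaI/T4 ligase (1 h, 37 °C), PCR-amplified and sequenced on an Illumina NextSeq500. Binding signal is the read frequency of each hexamer for a given factor divided by its frequency in the tag-only sample.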

Another test has as its target ELF1 (Homo sapiens, UniProt P32519 1-619). The note with it: protein: recombinant; tags: N-terminal GST; dsDNA, one strand shown. In outline: as §1
A further test concerns the target SPIB (Homo sapiens, UniProt Q01892 1-262). The note with it: protein: recombinant; tags: N-terminal GST; dsDNA, one strand shown. In outline:
as §1

The target in another test is T2, ELK3 (Homo sapiens, UniProt P41970 1-407).
T2 sequence: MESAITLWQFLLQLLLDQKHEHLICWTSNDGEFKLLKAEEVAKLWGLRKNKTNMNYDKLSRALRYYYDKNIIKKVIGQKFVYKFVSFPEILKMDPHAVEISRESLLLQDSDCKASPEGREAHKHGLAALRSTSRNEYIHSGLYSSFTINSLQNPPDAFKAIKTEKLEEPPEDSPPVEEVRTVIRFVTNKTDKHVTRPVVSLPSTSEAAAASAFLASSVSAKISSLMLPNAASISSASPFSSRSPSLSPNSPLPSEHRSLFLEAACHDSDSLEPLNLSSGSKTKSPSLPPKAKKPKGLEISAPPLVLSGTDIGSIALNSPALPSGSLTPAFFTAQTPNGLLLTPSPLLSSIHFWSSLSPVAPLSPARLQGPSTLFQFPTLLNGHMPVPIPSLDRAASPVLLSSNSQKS
The note with it: protein: recombinant; tags: N-terminal GST; dsDNA, one strand shown. In outline:
as §1

In a further test the target is HSF1 (Homo sapiens, UniProt Q00613 1-529). The note with it: protein: recombinant; tags: N-terminal GST; chain copies: 3; dsDNA, one strand shown. The method in brief: as §1
The target of the next test is T3, SPIC (Homo sapiens, UniProt Q8N5J4 1-248).
T3 sequence: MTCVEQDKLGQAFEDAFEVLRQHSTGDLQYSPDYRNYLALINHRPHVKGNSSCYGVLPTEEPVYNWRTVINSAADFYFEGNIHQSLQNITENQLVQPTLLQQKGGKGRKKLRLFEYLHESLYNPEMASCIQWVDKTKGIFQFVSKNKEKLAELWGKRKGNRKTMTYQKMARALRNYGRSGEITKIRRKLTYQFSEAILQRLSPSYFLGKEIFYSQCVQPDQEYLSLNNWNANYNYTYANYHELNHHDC
The note with it: protein: recombinant; tags: N-terminal GST; dsDNA, one strand shown. In outline: as §1

The target in a further test is ELF4 (Homo sapiens, UniProt Q99607 1-663). To be noted: protein: recombinant; tags: N-terminal GST; dsDNA, one strand shown. The method in brief: as §1
In the next test the target is T4, ETV2 (Homo sapiens, UniProt O00321 1-342).
T4 sequence: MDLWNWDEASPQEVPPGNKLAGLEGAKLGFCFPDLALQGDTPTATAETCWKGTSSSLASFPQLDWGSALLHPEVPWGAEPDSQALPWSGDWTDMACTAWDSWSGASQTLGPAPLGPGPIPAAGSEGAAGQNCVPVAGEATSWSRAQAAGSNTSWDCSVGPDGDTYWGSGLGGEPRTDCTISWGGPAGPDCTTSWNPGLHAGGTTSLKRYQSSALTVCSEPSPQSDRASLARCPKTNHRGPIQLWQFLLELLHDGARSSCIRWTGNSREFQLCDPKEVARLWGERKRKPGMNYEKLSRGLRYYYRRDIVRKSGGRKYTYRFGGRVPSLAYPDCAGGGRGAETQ
The note with it: protein: recombinant; tags: N-terminal GST; dsDNA, one strand shown. In outline:
as §1

Another test concerns the target T5, ELF3 (Homo sapiens, UniProt P78545 1-371).
T5 sequence: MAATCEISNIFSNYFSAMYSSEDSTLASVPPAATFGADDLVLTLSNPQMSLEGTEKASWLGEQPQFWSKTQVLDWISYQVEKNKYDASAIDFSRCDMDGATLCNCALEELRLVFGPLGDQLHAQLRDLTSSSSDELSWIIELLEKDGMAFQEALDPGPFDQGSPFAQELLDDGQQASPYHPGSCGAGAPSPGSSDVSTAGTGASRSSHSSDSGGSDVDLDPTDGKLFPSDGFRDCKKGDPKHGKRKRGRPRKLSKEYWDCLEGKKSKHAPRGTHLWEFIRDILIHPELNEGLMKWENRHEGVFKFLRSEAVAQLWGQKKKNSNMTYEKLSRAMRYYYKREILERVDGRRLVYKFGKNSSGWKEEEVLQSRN
The note with it: protein: recombinant; tags: N-terminal GST; dsDNA, one strand shown. In outline: as §1

The target in a further test is T6, ERF (Homo sapiens, UniProt P50548 1-548).
T6 sequence: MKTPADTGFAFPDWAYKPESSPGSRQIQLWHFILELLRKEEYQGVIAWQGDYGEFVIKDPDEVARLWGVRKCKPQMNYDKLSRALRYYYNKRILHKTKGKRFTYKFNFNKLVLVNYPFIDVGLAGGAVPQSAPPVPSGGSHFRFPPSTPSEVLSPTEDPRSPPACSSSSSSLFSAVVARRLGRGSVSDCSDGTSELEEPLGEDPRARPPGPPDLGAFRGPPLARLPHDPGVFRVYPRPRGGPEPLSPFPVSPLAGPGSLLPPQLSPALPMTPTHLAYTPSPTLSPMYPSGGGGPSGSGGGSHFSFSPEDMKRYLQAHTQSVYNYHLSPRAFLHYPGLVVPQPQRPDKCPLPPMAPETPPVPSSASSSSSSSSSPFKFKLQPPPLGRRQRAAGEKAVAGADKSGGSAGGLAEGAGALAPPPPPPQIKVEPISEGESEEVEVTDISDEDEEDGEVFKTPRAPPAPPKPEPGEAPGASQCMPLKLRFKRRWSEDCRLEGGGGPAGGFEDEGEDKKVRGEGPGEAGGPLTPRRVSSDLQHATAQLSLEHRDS
The note with it: protein: recombinant; tags: N-terminal GST; dsDNA, one strand shown. The method in brief: as §1

In the next test the target is T7, ETV3L (Homo sapiens, UniProt Q6ZN32 1-361).
T7 sequence: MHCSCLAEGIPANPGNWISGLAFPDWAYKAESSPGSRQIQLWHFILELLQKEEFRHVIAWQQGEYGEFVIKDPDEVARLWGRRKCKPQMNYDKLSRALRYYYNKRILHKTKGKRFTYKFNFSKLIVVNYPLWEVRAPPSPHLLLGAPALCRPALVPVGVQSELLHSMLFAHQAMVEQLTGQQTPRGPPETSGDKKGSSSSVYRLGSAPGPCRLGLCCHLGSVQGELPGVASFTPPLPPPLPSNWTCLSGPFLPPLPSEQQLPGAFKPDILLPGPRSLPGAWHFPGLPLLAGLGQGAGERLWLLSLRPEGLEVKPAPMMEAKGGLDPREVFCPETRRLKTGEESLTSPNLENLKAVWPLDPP
To be noted: protein: recombinant; tags: N-terminal GST; dsDNA, one strand shown. The method in brief:
as §1

The next test has as its target T8, ETS2 (Homo sapiens, UniProt P15036 1-469).
T8 sequence: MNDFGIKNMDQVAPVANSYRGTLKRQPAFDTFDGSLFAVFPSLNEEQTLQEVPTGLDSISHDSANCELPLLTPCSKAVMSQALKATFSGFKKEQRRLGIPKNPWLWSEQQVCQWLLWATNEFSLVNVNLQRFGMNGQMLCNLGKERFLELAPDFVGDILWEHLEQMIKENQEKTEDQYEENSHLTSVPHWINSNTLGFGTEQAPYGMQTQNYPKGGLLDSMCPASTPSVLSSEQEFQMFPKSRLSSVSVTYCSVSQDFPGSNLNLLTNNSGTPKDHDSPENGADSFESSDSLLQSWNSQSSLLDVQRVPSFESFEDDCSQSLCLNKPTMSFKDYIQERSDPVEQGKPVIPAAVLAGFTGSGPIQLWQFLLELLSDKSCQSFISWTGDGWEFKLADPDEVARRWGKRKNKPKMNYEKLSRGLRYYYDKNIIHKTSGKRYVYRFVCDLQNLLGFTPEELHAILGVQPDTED
The note with it: protein: recombinant; tags: N-terminal GST; dsDNA, one strand shown. The method in brief:
as §1

Sequence of ELF1 (P32519 whole entry): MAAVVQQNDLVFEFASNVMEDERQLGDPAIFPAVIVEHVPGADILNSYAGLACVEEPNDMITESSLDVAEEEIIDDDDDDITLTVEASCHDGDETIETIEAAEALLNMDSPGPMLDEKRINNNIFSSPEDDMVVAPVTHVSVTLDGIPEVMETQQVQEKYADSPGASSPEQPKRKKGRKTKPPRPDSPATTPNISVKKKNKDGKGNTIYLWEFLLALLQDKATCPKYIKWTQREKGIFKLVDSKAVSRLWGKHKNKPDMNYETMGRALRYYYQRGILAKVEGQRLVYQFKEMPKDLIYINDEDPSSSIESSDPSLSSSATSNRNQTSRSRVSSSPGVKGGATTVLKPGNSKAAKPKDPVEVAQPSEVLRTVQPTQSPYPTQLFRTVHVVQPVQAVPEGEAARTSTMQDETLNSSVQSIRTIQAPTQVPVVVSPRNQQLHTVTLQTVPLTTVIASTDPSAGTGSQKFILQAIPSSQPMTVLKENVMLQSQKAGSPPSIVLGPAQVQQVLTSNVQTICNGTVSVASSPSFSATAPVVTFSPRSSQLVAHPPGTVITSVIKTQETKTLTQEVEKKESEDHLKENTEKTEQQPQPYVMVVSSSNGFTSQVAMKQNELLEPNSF
Sequence of HSF1 (Q00613 whole entry): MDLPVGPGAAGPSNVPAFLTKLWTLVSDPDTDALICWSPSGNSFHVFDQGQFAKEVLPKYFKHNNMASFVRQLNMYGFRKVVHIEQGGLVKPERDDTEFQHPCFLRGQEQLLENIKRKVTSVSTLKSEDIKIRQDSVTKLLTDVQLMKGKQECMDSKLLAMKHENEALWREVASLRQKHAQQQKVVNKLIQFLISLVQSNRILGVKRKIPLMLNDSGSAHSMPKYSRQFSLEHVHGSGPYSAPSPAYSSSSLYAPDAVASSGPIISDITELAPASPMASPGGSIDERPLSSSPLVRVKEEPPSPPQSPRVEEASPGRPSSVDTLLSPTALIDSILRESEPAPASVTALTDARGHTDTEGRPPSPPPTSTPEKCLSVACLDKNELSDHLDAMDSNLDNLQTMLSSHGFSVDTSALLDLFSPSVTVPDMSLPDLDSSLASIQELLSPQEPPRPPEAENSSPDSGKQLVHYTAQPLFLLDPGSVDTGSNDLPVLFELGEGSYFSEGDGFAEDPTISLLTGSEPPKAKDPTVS
Sequence of SPIB (Q01892 whole entry): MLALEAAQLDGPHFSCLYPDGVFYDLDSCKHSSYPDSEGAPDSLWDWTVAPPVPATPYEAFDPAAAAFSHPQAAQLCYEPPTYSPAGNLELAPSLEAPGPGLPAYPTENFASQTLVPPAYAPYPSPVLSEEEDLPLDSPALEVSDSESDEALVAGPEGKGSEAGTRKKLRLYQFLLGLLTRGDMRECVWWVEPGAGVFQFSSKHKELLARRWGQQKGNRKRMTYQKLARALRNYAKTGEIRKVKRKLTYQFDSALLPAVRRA
Sequence of ELF4 (Q99607 whole entry): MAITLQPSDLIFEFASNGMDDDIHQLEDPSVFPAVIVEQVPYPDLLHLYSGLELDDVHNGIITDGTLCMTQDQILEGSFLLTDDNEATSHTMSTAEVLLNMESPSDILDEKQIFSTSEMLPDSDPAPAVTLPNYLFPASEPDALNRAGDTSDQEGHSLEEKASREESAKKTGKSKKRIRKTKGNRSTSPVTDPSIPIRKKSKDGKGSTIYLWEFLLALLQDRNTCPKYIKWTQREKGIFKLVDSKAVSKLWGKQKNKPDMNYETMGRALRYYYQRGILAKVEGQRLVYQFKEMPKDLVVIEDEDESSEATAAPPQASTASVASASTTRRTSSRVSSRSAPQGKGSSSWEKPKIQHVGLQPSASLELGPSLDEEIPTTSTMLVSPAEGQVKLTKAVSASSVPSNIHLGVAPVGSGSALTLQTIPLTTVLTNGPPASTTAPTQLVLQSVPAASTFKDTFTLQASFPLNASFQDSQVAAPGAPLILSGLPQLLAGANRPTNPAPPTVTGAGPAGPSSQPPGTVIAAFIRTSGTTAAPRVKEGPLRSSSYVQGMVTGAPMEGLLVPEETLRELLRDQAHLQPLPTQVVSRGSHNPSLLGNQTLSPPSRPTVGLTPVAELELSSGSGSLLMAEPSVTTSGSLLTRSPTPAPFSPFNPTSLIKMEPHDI

As for AACCGA, the binding signal in the test with ELK1 is 1.02 fold enrichment (6-mer frequency, TF over GST control); with ELF1, 1.04 fold enrichment (6-mer frequency, TF over GST control); in the test with SPIB it was 1.03 fold enrichment (6-mer frequency, TF over GST control); in the test with ELK3 it was 1.01 fold enrichment (6-mer frequency, TF over GST control); with HSF1, 1.04 fold enrichment (6-mer frequency, TF over GST control); in the test with SPIC, 1.09 fold enrichment (6-mer frequency, TF over GST control). Besides, the binding signal was 1.02 fold enrichment (6-mer frequency, TF over GST control) in the test with ELF4; 1.13 fold enrichment (6-mer frequency, TF over GST control) with ETV2; 1.04 fold enrichment (6-mer frequency, TF over GST control) with ELF3; 1 fold enrichment (6-mer frequency, TF over GST control) with ERF; 1.07 fold enrichment (6-mer frequency, TF over GST control) with ETV3L; 1.03 fold enrichment (6-mer frequency, TF over GST control) with ETS2.
